# Laboratory results as given in publication PMC7862700, “An all-to-all approach to the identification of sequence-specific readers for epigenetic DNA modifications on cytosine”.
# Experiments:
# Assay in all cases: DAPPL (digital affinity profiling via proximity ligation, sequencing); 10 mM Tris-HCl pH 7.5, 50 mM NaCl, 1 mM DTT, 4% glycerol, room temperature, 30 min; GST-TFs on glutathione beads, 16-mer random dsDNA library, 0.1% formaldehyde crosslink after washing; high values mean tight binding
# FLI1 = molecular target: T1, FLI1 (Homo sapiens, UniProt Q01543 1-452); details: protein: recombinant; tags: N-terminal GST; dsDNA, one strand shown
# T1 sequence: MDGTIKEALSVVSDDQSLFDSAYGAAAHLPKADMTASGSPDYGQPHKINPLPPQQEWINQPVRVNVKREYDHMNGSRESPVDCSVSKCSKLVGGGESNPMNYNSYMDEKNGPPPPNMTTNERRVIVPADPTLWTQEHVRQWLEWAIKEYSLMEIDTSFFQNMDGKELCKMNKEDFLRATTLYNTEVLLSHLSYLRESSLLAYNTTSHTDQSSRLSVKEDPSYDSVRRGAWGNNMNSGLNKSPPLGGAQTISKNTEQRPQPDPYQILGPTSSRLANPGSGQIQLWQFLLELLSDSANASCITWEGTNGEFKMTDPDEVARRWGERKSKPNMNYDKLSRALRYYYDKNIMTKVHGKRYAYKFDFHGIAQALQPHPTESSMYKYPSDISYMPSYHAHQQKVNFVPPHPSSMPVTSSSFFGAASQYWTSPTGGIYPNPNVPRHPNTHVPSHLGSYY
# Procedure, shortened: (§1)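 Each value of binding signal is a hexamer's read frequency for a factor divided by the same hexamer's frequency in the tag-only sample. Barcoded, bead-captured GST fusions of human transcription factors made in yeast were pooled with that sample and incubated with 200 nmole of a random double-stranded 16-mer DNA library in Tris/NaCl/DTT/glycerol buffer at room temperature for 30 min. Washing, 0.1% formaldehyde crosslinking, proximity ligation, PCR and Illumina NextSeq500 sequencing followed.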
# ELK1 = molecular target: T2, ELK1 (Homo sapiens, UniProt P19419 1-428); details: protein: recombinant; tags: N-terminal GST; dsDNA, one strand shown
# T2 sequence: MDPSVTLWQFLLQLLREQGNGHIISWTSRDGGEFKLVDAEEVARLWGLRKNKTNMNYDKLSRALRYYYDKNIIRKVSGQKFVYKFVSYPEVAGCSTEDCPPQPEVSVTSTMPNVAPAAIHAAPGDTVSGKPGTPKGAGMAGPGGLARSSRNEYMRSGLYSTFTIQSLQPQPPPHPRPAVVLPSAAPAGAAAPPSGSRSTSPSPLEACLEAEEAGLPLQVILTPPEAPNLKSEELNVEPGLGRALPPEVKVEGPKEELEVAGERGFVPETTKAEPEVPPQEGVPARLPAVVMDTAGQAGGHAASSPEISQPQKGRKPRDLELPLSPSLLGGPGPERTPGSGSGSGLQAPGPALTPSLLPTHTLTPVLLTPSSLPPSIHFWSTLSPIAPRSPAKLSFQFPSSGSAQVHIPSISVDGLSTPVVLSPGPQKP
# Procedure, shortened: as §1
# GABPA = molecular target: T3, GABPA (Homo sapiens, UniProt Q06546 1-454); details: protein: recombinant; tags: N-terminal GST; dsDNA, one strand shown
# T3 sequence: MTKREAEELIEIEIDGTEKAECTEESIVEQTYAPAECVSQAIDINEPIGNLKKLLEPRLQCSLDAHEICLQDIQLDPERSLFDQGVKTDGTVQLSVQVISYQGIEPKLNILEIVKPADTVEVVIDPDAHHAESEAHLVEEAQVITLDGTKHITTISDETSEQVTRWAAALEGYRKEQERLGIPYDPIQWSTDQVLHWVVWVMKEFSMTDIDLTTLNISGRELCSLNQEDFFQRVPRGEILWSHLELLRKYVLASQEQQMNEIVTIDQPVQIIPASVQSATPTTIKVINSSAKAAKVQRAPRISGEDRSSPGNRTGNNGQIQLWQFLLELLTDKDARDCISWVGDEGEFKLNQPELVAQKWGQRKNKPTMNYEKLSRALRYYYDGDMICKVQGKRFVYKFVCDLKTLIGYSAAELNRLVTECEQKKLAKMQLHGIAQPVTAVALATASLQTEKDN
# Procedure, shortened: as §1
# ERG = molecular target: T4, ERG (Homo sapiens, UniProt P11308 1-479); details: protein: recombinant; tags: N-terminal GST; dsDNA, one strand shown
# T4 sequence: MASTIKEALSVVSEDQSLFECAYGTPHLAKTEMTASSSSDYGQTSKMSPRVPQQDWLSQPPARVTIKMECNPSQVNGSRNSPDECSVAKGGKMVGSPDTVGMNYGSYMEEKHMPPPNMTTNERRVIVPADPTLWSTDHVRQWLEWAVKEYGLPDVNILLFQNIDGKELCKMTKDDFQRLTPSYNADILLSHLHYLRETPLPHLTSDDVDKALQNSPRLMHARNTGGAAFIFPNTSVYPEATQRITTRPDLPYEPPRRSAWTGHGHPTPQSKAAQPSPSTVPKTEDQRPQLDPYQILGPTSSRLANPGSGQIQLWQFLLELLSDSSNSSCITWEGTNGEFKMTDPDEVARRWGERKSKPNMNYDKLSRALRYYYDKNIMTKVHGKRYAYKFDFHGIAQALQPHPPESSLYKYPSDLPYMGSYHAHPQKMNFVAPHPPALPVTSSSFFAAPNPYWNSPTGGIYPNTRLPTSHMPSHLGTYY
# Procedure, shortened: as §1
# ELF1 = ELF1 (Homo sapiens, UniProt P32519 1-619); details: protein: recombinant; tags: N-terminal GST; dsDNA, one strand shown
# Procedure, shortened: as §1
# EHF = molecular target: T5, EHF (Homo sapiens, UniProt Q9NZC4 1-300); details: protein: recombinant; tags: N-terminal GST; dsDNA, one strand shown
# T5 sequence: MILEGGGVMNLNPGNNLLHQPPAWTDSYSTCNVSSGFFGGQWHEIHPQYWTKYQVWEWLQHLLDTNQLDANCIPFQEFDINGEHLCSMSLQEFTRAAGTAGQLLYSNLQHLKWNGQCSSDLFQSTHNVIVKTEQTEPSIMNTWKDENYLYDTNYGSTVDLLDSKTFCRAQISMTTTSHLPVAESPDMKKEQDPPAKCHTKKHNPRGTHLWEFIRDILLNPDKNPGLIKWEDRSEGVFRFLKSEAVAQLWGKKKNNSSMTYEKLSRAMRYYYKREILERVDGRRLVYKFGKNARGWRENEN
# Procedure, shortened: as §1
# SPI1 = SPI1 (Homo sapiens, UniProt P17947 1-270); details: protein: recombinant; tags: N-terminal GST; dsDNA, one strand shown
# Procedure, shortened: as §1
# SPIB = SPIB (Homo sapiens, UniProt Q01892 1-262); details: protein: recombinant; tags: N-terminal GST; dsDNA, one strand shown
# Procedure, shortened: as §1
# ELK3 = molecular target: T6, ELK3 (Homo sapiens, UniProt P41970 1-407); details: protein: recombinant; tags: N-terminal GST; dsDNA, one strand shown
# T6 sequence: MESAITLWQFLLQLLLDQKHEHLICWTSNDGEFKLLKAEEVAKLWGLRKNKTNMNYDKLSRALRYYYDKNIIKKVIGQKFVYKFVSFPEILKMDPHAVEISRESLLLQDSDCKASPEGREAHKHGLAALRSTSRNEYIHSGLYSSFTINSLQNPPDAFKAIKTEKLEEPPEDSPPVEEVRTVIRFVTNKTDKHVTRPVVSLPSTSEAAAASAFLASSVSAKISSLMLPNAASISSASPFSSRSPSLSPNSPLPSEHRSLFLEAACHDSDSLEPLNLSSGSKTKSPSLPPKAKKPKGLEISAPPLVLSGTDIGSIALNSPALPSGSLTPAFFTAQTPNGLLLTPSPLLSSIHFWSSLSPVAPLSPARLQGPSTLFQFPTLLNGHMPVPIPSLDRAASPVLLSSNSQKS
# Procedure, shortened: as §1
# FEV = molecular target: T7, FEV (Homo sapiens, UniProt Q99581 1-238); details: protein: recombinant; tags: N-terminal GST; dsDNA, one strand shown
# T7 sequence: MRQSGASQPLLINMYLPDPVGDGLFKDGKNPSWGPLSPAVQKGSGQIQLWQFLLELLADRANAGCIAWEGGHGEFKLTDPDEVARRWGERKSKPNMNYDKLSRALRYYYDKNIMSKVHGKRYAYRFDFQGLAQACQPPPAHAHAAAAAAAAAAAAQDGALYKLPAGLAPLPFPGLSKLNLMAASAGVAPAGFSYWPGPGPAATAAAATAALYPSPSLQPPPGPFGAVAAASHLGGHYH
# Procedure, shortened: as §1
# ETV5 = ETV5 (Homo sapiens, UniProt P41161 1-510); details: protein: recombinant; tags: N-terminal GST; dsDNA, one strand shown
# Procedure, shortened: as §1
# HSF1 = HSF1 (Homo sapiens, UniProt Q00613 1-529); details: protein: recombinant; tags: N-terminal GST; chain copies: 3; dsDNA, one strand shown
# Procedure, shortened: as §1
# SPIC = molecular target: T8, SPIC (Homo sapiens, UniProt Q8N5J4 1-248); details: protein: recombinant; tags: N-terminal GST; dsDNA, one strand shown
# T8 sequence: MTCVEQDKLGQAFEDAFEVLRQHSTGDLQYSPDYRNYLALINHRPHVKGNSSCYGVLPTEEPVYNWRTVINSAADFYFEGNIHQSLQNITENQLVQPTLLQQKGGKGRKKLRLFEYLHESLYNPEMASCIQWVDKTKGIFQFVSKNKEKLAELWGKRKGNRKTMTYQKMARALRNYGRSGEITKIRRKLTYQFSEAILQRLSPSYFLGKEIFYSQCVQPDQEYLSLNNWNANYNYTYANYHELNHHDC
# Procedure, shortened: as §1
# ELF4 = ELF4 (Homo sapiens, UniProt Q99607 1-663); details: protein: recombinant; tags: N-terminal GST; dsDNA, one strand shown
# Procedure, shortened: as §1
# ELK4 = molecular target: T9, ELK4 (Homo sapiens, UniProt P28324-2 1-405); details: protein: recombinant; tags: N-terminal GST; dsDNA, one strand shown
# T9 sequence: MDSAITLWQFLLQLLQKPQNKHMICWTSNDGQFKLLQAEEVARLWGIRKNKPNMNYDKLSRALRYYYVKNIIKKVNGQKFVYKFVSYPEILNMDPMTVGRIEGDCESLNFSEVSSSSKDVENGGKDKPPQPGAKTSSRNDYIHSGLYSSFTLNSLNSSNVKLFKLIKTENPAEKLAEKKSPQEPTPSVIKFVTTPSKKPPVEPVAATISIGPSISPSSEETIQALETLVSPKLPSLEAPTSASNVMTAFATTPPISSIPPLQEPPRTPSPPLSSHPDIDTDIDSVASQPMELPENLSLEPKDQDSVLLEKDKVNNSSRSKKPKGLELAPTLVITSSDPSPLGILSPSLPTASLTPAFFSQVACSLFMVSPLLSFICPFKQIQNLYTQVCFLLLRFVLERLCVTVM
# Procedure, shortened: as §1
# ETV2 = molecular target: T10, ETV2 (Homo sapiens, UniProt O00321 1-342); details: protein: recombinant; tags: N-terminal GST; dsDNA, one strand shown
# T10 sequence: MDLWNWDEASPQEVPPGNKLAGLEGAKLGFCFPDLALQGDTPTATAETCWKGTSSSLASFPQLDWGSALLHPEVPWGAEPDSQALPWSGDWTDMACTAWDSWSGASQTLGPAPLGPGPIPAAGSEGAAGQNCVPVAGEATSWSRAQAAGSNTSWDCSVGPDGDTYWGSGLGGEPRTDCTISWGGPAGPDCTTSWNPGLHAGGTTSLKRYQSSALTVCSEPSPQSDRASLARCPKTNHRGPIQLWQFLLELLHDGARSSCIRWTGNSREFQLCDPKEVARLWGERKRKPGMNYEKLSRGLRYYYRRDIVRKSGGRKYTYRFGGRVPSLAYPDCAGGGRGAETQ
# Procedure, shortened: as §1
# ELF3 = molecular target: T11, ELF3 (Homo sapiens, UniProt P78545 1-371); details: protein: recombinant; tags: N-terminal GST; dsDNA, one strand shown
# T11 sequence: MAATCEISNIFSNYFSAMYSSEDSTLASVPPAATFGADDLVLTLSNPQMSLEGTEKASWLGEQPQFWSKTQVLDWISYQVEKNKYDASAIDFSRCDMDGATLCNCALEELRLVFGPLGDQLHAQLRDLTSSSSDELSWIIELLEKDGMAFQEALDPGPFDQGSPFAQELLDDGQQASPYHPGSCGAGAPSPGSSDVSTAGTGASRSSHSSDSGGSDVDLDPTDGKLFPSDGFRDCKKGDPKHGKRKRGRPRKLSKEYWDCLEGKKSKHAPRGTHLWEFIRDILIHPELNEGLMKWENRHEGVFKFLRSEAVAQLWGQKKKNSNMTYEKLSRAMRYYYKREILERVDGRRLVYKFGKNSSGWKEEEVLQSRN
# Procedure, shortened: as §1
# CRX = CRX (Homo sapiens, UniProt O43186 1-299); details: protein: recombinant; tags: N-terminal GST; dsDNA, one strand shown
# Procedure, shortened: as §1
# ETV1 = ETV1 (Homo sapiens, UniProt P50549 1-477); details: protein: recombinant; tags: N-terminal GST; dsDNA, one strand shown
# Procedure, shortened: as §1
# Sequence of ELF4 (Q99607 whole entry): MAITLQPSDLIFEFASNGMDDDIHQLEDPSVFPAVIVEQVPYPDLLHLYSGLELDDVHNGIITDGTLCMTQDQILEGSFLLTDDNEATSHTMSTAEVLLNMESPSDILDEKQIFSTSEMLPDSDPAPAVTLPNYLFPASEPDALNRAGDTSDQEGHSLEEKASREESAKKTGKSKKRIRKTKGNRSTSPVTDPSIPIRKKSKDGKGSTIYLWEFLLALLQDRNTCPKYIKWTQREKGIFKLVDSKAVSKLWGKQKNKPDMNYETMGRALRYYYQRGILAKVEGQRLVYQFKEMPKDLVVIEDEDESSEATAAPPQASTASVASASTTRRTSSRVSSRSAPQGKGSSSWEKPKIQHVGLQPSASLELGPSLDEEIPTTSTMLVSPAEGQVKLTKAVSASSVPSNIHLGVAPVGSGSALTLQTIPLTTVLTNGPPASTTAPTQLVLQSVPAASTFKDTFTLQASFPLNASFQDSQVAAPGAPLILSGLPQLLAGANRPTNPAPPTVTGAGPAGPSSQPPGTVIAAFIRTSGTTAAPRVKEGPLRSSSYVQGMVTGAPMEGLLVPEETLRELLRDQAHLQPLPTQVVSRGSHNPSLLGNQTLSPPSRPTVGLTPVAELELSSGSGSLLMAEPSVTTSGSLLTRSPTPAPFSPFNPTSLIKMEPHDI
# Sequence of ELF1 (P32519 whole entry): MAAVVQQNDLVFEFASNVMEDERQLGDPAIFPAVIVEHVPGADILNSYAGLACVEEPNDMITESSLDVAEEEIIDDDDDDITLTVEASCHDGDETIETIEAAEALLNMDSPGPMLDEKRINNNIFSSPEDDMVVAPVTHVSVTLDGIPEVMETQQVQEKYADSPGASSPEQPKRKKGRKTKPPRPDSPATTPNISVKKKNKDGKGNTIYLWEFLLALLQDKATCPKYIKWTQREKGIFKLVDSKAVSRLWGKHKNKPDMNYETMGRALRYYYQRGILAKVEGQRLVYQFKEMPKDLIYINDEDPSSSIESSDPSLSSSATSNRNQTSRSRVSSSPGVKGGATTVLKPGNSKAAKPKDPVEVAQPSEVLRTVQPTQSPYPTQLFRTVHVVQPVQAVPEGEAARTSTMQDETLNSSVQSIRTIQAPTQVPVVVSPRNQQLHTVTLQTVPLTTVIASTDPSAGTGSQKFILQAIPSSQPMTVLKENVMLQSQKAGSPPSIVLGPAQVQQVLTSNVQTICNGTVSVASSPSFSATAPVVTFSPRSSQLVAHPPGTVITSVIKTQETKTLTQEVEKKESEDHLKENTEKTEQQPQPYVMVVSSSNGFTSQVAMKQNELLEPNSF
# Sequence of ETV1 (P50549 whole entry): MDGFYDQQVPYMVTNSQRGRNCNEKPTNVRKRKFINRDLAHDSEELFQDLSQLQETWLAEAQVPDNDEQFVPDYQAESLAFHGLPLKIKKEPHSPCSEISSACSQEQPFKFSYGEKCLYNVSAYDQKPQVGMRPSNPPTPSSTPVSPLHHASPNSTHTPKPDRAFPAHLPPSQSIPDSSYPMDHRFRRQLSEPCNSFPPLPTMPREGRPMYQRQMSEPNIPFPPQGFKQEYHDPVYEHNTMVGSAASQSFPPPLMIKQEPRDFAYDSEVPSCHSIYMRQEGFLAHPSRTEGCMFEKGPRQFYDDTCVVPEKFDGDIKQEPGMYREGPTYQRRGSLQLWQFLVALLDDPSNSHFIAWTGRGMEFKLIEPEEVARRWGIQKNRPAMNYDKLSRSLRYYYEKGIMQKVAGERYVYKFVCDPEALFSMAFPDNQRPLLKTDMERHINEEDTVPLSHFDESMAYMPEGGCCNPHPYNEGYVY
# Sequence of SPIB (Q01892 whole entry): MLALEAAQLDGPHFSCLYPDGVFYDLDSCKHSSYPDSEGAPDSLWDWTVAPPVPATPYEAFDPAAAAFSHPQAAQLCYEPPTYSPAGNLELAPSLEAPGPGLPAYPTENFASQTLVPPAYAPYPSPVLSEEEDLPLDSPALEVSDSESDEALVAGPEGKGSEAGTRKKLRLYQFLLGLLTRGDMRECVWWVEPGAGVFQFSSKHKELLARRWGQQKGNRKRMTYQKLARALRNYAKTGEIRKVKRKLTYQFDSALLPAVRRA
# Sequence of HSF1 (Q00613 whole entry): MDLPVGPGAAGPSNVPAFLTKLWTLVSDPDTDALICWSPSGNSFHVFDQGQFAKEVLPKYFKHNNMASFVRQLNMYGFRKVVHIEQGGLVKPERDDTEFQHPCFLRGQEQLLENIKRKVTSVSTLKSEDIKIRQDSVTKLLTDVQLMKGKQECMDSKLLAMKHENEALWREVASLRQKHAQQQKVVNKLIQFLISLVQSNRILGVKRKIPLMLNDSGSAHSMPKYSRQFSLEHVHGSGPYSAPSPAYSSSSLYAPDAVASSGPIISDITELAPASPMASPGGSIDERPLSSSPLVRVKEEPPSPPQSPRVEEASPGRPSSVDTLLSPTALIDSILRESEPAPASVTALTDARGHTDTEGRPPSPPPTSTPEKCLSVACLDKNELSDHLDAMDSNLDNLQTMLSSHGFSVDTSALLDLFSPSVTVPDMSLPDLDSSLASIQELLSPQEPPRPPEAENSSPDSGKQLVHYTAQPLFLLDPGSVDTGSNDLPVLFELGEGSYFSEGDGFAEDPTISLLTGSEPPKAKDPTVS
# Sequence of CRX (O43186 whole entry): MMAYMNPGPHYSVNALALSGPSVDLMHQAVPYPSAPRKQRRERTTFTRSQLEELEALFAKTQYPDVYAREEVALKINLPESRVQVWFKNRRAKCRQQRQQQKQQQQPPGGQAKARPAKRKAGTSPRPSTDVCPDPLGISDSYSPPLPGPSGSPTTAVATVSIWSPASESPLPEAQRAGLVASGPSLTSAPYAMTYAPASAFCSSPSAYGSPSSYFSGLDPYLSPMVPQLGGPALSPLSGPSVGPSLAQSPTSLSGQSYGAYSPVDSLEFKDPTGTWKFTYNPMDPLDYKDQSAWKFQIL
# Sequence of ETV5 (P41161 whole entry): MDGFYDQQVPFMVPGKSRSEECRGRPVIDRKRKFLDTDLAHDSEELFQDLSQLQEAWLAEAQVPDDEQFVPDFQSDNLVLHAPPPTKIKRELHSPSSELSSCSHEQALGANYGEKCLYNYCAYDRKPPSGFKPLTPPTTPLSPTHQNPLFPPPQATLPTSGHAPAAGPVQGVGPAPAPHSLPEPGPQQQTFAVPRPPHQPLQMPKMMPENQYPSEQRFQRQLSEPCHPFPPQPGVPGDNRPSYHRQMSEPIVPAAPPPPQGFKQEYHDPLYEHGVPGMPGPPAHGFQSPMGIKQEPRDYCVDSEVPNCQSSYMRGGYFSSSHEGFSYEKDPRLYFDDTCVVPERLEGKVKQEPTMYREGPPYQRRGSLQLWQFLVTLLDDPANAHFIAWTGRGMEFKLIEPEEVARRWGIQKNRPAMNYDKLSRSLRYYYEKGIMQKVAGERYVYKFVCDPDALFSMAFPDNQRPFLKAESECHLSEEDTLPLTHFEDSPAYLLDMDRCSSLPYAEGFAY
sequence,measurement,setting,value
CGCTTA,binding signal,FLI1,"1.32 fold enrichment (6-mer frequency, TF over GST control)"
same,binding signal,ELK1,"1.26 fold enrichment (6-mer frequency, TF over GST control)"
same,binding signal,GABPA,"1.17 fold enrichment (6-mer frequency, TF over GST control)"
same,binding signal,ERG,"1.15 fold enrichment (6-mer frequency, TF over GST control)"
same,binding signal,ELF1,"1.32 fold enrichment (6-mer frequency, TF over GST control)"
same,binding signal,EHF,"1.18 fold enrichment (6-mer frequency, TF over GST control)"
same,binding signal,SPI1,"1.24 fold enrichment (6-mer frequency, TF over GST control)"
same,binding signal,SPIB,"1.41 fold enrichment (6-mer frequency, TF over GST control)"
same,binding signal,ELK3,"1.15 fold enrichment (6-mer frequency, TF over GST control)"
same,binding signal,FEV,"1.2 fold enrichment (6-mer frequency, TF over GST control)"
same,binding signal,ETV5,"1.29 fold enrichment (6-mer frequency, TF over GST control)"
same,binding signal,HSF1,"1.53 fold enrichment (6-mer frequency, TF over GST control)"
same,binding signal,SPIC,"1.22 fold enrichment (6-mer frequency, TF over GST control)"
same,binding signal,ELF4,"1.29 fold enrichment (6-mer frequency, TF over GST control)"
same,binding signal,ELK4,"1.32 fold enrichment (6-mer frequency, TF over GST control)"
same,binding signal,ETV2,"1.1 fold enrichment (6-mer frequency, TF over GST control)"
same,binding signal,ELF3,"1.29 fold enrichment (6-mer frequency, TF over GST control)"
same,binding signal,CRX,"2.11 fold enrichment (6-mer frequency, TF over GST control)"
same,binding signal,ETV1,"1.24 fold enrichment (6-mer frequency, TF over GST control)"
